Results taken from PubChem BioAssay (NCATS).
Values joined by “and” are separate entries in the source; they are usually repeats but may differ in a detail not shown here. Equal entries are not always repeated. Inconclusive results are not listed. A call without a number means that no potency is given here. Active and inactive are the calls of the source. Unless noted, calls follow the shape of the dose curve; as a rule, active = well fitted curve in the direction sought with a large enough effect; inconclusive = small, poorly fitted or top-dose-only effect, or another doubt; inactive = no such curve, though single readings can be large; an effect the other way counts as inactive or inconclusive.

Assays:
[1] = qHTS Assay for Identifying Gametocytocidal Compounds (AID 743244); also: potency is read from the fitted curve at half-maximal effect;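 as to max response: actives lower the fluorescent signal which means gametocytes are killed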; conditions: P. falciparum 3D7 stage III-V gametocytes, alamarBlue, 72 h; max response: stronger effect = lower value
Method in brief: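 Fluorescence at Ex 525/Em 598 nm, recorded 24 h after alamarBlue addition, reports residual metabolic activity of 3D7 gametocytes (stages III–V) following 72 h compound exposure at 37 °C, 5% CO2.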

[2] = qHTS assay for measurement of the activity of small molecule inhibitors on Zika virus induced Caspase-3 activity in human iPSC derived neural progenitor cells (hNPCs) (AID 1224857); also: nearly all actives have a fitted effect of over 65% in size; also: potency is read from the fitted curve at half-maximal effect
Method in brief: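 Zika virus (2 FFU/cell) infection of human iPSC-derived NPCs, 6 h, following 1 h compound preincubation. Read-out: Caspase-Glo 3/7 luminescence.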

[3] = qHTS assay to identify small molecule inhibitors of chordoma cells - UCH-1 (AID 1259355); also: nearly all actives have a fitted effect of over 55% in size
Method in brief: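 Screening used approved and investigational drugs in 15-point titration against 800 seeded cells per well. A fixed combination of auranofin with camptothecin, doxorubicin, rubitecan and topotecan followed compound addition, and growth was scored by CellTiter-Glo after 48hr.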

[4] = qHTS assay to identify small molecule inhibitors of chordoma cells - UCH-2 (AID 1259356)
[5] = qHTS assay for measurement of the activity of small molecule inhibitors on Zika virus induced Caspase-3 activity in human astrocytoma cells (AID 1224859)
Method in brief: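 Caspase activation in ZIKV-infected SNB-19 cells (2 FFU/cell, 6 h) measured by Caspase-Glo 3/7 luminescence after 30 min RT; compound pre-incubated 1 h; normalised to uninfected and infected controls.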

[6] = qHTS assay for cell viability of HEK293 cells (AID 743288); conditions: ATP luminescence (CellTiter-Glo), 18 h; max response: stronger effect = lower value; also: nearly all actives have a fitted effect of over 50% in size
Method in brief: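 Readout is luciferase-coupled ATP content (CellTiter-Glo luminescence, 30 min room temperature) as a measure of metabolically competent cells. Parental HEK293 cells were plated 5 h or more before compound addition, then treated 18 h at 37 C.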

[7] = qHTS assay for cell viability of the p53RE-bla HCT-116 cell line (AID 743292); also: nearly all actives have a fitted effect of over 55% in size
Method in brief: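 HCT-116 p53RE-bla cells seeded 4,000/well; 5 h at 37 C; compound (DMSO) added; 16 h at 37 C; CellTiter-Glo added, 30 min RT; luminescence read.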

[8] = target: T1, Hexokinase-4 (Homo sapiens) + Glucokinase regulatory protein (Homo sapiens) (UniProt P35557+Q14397); assay: qHTS assay for inhibitors of recombinant human GCK-GKRP interaction: Diaphorase-coupled assay (AID 743205)
Method in brief: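 A kinetic fluorescence read (Ex 525/Em 590 nm, every minute for 30 minutes) tracked resorufin from a G6PDH-diaphorase coupled GCK reaction. It contained 10 nM GST-GCK, 10 nM FLAG-GKRP, 5 mM glucose, 0.4 mM ATP in Hepes pH 7.6. Normalized to with/without-enzyme DMSO controls.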

[9] = target: T1, Hexokinase-4 (Homo sapiens) + Glucokinase regulatory protein (Homo sapiens); assay: qHTS assay for inhibitors of recombinant human GCK-GKRP interaction: ADP-Glo assay (AID 743206)
Method in brief: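 Pin-transferred compounds meet a 15 nM GST-GCK/15 nM FLAG-GKRP/2 uM S6P mix (dispense concentrations). ATP is then added to 0.4 mM final with 5 mM glucose, and the reaction runs 60 min at room temperature. ADP is quantified luminescently.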

[10] = target: T1, Hexokinase-4 (Homo sapiens) + Glucokinase regulatory protein (Homo sapiens); assay: qHTS assay for inhibitors of recombinant human GCK-GKRP interaction: HTRF assay (AID 743207)
Method in brief: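 After 60 min equilibration at room temperature with anti-FLAG XL665 and anti-GST antibodies, FRET ratio (665/615 nm, excitation 320 nm) was read. Proteins: GST-GCK and FLAG-GKRP, each 5 nM, plus 2 uM S6P, pH 7.1 buffer; GCK-free wells define minimum signal.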

[11] = qHTS profiling of the MIPE4 collection as inhibitors of Plasmodium falciparum (3D7) proliferation (AID 743344; call rule not given here); conditions: P. falciparum 3D7 in erythrocytes, SYBR Green DNA fluorescence, 72 h; at 28.5 µM (top of the series)
Method in brief: (§1)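 Parasite DNA was quantified by SYBR Green I fluorescence (ex 485, em 535 nm) after overnight lysis in saponin/Triton buffer at room temperature. Cultures at 0.3% parasitemia and 2.5% hematocrit were first exposed to compound for 72 h at 37 C; signals were normalised to artemisinin (0.29 uM) and vehicle wells.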

[12] = qHTS profiling of the MIPE4 collection as inhibitors of Plasmodium falciparum (DD2) proliferation (AID 743345; call rule not given here); conditions: P. falciparum Dd2 in erythrocytes, SYBR Green DNA, 72 h; at 28.5 µM (top of the series)
Method in brief: as §1

[13] = qHTS profiling of the MIPE4 collection as inhibitors of Plasmodium falciparum (DD2) proliferation (Rep 2) (AID 743346; call rule not given here); conditions: P. falciparum Dd2 in erythrocytes, SYBR Green DNA, 72 h; at 28.5 µM (top of the series)
Method in brief: as §1

[14] = qHTS profiling of the MIPE4 collection as inhibitors of Plasmodium falciparum (HB3) proliferation (AID 743347; call rule not given here); conditions: P. falciparum HB3 in erythrocytes, SYBR Green DNA, 72 h; at 28.5 µM (top of the series)
Method in brief: as §1

T1 sequence (P35557 whole entry, looked up): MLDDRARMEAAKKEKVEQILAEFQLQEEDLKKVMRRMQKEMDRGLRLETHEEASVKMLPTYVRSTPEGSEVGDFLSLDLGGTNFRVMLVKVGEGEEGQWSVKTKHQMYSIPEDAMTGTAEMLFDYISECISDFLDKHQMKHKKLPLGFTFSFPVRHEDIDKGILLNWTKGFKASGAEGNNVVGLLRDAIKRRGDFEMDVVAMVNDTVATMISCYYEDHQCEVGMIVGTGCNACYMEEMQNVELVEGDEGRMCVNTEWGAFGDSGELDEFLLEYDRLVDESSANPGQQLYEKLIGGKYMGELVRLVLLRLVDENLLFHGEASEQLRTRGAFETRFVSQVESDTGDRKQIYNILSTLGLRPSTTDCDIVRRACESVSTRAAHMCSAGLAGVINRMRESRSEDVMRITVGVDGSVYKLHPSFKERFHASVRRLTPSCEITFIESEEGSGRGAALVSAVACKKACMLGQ
T1 sequence (Q14397 whole entry, looked up): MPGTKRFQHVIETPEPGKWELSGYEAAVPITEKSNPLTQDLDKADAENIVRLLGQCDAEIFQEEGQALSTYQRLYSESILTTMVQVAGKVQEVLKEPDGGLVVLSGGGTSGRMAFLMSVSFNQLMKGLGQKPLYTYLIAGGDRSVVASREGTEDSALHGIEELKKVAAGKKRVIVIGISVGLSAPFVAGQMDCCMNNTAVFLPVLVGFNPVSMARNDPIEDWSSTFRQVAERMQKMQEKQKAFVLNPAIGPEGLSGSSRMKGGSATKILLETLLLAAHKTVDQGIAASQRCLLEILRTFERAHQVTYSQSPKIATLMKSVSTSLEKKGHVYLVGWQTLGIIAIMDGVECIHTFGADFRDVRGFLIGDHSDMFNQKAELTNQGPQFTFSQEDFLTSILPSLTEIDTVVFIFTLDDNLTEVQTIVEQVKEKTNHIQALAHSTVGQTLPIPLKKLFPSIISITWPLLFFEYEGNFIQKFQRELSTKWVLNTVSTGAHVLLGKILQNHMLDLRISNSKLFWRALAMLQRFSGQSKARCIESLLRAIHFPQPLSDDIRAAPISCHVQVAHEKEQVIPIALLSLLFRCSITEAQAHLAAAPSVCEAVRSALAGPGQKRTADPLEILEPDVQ

For CC(C(=O)O)c1ccc(C(=O)c2cccs2)cc1 (stereo unspecified), the max response [1] was 13.3% (inactive), the Potency [2] was 22.4 µM (active) and the Potency [3] was “inactive”. The Potency [4] was “inactive”.
In the case of C/C(=N\O)c1ccc(OCC(=O)N2CCCCC2)cc1, the max response [1] is reported as 0.0539% (inactive) and the Potency [2] is reported as 15.8 µM (active).
With NC(=O)C(c1ccccc1)(c1ccccc1)[C@@H]1CCN(CCc2ccc3c(c2)CCO3)C1 the max response [1] was -5.51% (inactive), the Potency [2] was “inactive” and the Potency [3] was “inactive”. For the same compound, the Potency [4] was “inactive”.
In the case of COC(=O)Nc1nc2ccc(C(=O)C3CC3)cc2[nH]1, the Potency [5] is reported as “inactive”.
In the case of O=c1cc(-c2ccccc2)oc2ccccc12, the max response [1] is reported as 7.39% (inactive), the max response [6] is reported as -12.4% (inactive) and -11.5% (inactive) and the Potency [7] is reported as “inactive”. The Potency [2] was 35.5 µM (active).
In the case of CC(N)C(=O)OC(C)(C)Cc1ccc(Cl)cc1 (stereo unspecified), the outcome [8] is reported as “inactive”, the Potency [9] is reported as “inactive” and the Potency [10] is reported as “inactive”. For the same compound, the max response [1] was 11% (inactive) and 11.7% (inactive), the Potency [5] was “inactive” and the Potency [3] was “inactive”. The Potency [4] was “inactive”.
In the case of O=Cc1ccc(O)c(O)c1O, the Potency [5] is reported as “inactive”.
For CCCCCCOc1ccccc1C(N)=O, the max response [1] was -0.639% (inactive), the Potency [5] was “inactive” and the Potency [3] was “inactive”. The Potency [4] was “inactive”.
For O=C1CN(/N=C/c2ccc([N+](=O)[O-])o2)C(=O)N1, the max response [1] was 3.97% (inactive), the Potency [7] was “inactive” and the Potency [5] was “inactive”. The Potency [3] was “inactive” and the Potency [4] was “inactive”.
For C=CCCCCCCCCC(=O)O, the max response [1] was 8% (inactive), the max response [6] was -1.32% (inactive) and the Potency [7] was “inactive”. For the same compound, the Potency [5] was “inactive”, the Potency [3] was “inactive” and the Potency [4] was “inactive”.
In the case of CCCC(=O)OC[C@@H](OC(=O)CCC)[C@@H](OC(=O)CCC)[C@H](Cn1c2nc(=O)[nH]c(=O)c-2nc2cc(C)c(C)cc21)OC(=O)CCC, the max response [1] is reported as 3.76% (inactive), the Potency [5] is reported as “inactive” and the Potency [3] is reported as “inactive”. The Potency [4] was “inactive”.
In the case of [O-][n+]1ccccc1SSc1cccc[n+]1[O-], the Potency [1] is reported as 0.148 µM (active), the Potency [5] is reported as “inactive” and the Potency [4] is reported as “inactive”.
With Nc1ccc(C(=O)O)c(O)c1 the max response [1] was 1.29% (inactive), the Potency [5] was “inactive” and the Potency [3] was “inactive”. For the same compound, the Potency [4] was “inactive”.
With c1ccc2sc(SN3CCOCC3)nc2c1 the max response [1] was -2.78% (inactive), the Potency [5] was “inactive” and the Potency [3] was “inactive”. The Potency [4] was “inactive”.
With O=C(OCc1ccccc1)c1ccccc1 the max response [1] was -5.44% (inactive), the max response [6] was -7.64% (inactive) and the Potency [7] was “inactive”. The Potency [5] was “inactive”, the Potency [3] was “inactive” and the Potency [4] was “inactive”.
In the case of COC(=O)C1=C(C)NC(C)=C(C(=O)OCC(C)C)C1c1ccccc1[N+](=O)[O-] (stereo unspecified), the max response [1] is reported as 0.875% (inactive), the parasite growth, % of DMSO control [11] is reported as 5.69% and the parasite growth remaining, % of DMSO control (lower = more inhibition) [12] is reported as 15%. The parasite growth, % of control (lower = inhibition) [13] was 8.98%, the growth, % of control [14] was 9.44% and the Potency [5] was “inactive”. For the same compound, the Potency [3] was “inactive” and the Potency [4] was “inactive”.
In the case of O=C(CCN1CCN(CCO)CC1)N1c2ccccc2Sc2ccc(C(F)(F)F)cc21, the max response [1] is reported as -4.95% (inactive), the Potency [5] is reported as “inactive” and the Potency [3] is reported as “inactive”. The Potency [4] was “inactive”.
